Experimental data reported in PMC4336329 (PLoS ONE, 2015).
Out of some 310,000 compounds screened, about 14,000 (4.5%) showed an effect of 50% or more. The effect is printed as a negative number. The sample as a whole holds a higher share of strong results than the screen did.

Each compound was assayed against human ether-à-go-go-related gene (hERG) potassium channel (human, UniProt Q12809) (assay: primary screen, population patch clamp on CHO cells stably expressing hERG; higher = less effect of the substance).
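Also: peak tail current of the secondary pulse compared with the same well before compound.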

Sequence of human ether-à-go-go-related gene (hERG) potassium channel (Q12809 whole entry, looked up): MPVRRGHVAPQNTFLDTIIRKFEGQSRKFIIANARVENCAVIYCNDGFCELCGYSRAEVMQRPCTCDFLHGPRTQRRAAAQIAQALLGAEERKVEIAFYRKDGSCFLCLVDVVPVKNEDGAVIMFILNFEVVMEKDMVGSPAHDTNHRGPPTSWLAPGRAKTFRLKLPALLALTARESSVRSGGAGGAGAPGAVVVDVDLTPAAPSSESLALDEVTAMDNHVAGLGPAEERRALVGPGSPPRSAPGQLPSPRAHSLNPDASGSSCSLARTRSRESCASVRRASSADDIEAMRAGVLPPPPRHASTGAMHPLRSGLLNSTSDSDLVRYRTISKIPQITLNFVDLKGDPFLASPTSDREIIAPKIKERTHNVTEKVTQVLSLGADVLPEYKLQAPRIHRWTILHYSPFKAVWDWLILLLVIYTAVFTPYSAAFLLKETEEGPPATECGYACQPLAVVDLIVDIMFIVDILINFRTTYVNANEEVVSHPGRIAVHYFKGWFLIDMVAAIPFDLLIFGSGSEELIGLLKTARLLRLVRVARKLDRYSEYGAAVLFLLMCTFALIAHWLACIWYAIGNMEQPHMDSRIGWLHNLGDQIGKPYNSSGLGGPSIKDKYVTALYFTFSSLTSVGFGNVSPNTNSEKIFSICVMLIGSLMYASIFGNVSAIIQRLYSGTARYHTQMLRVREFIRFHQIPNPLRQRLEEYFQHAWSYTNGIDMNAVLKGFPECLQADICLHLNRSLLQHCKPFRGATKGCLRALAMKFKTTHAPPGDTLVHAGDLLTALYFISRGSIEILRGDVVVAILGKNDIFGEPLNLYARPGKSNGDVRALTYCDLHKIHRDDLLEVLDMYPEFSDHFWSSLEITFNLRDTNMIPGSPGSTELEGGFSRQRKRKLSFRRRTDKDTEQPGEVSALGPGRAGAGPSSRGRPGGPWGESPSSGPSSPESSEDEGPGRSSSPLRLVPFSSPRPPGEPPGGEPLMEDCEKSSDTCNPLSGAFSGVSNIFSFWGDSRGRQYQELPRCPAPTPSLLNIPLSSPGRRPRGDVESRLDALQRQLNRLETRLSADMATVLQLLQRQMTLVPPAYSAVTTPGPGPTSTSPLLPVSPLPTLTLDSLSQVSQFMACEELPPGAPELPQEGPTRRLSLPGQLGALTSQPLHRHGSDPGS

Compound | hERG current change (%, negative = inhibition) at 10uM
O=[N+]([O-])c1ccc(Sc2ccccc2)nc1 | 8.82%
CC(=O)Nc1nc(-c2cccc3ccccc23)cs1 | -9.32%
C[C@@H]1NC(=O)c2cc([N+](=O)[O-])cc(I)c2NCCCC[C@@H](C(N)=O)NC(=O)[C@H](CCC(=O)O)NC1=O | -9.34%
O=C(/C=C/c1ccco1)N1CCC(Cc2ccccc2)CC1 | 4.42%
O=Nc1ccc(NOC(=O)c2ccccc2Br)cc1 | 3.45%
CCOC(=O)N1CCN(c2nc(C)c3c(n2)CCCC3=O)CC1 | 7.97%
CSc1ccc(CN2CCC(n3nccc3NC(=O)C3CCOC3)CC2)cc1 (stereo not shown) | -67.8%
CC(C)Nc1ccc(-n2nc3ccccc3[n+]2[O-])cc1 | 6.09%
O=C(NC1CC1)C1=C[C@@H](c2ccc(C(F)(F)F)cc2)C[C@@H](OCc2ccc(CO)cc2)O1 | -63.2%
O=C(CSc1nnc(-c2cccs2)o1)NCc1ccco1 | -0.74%
COc1ccc(NC(=S)N/C(=N/CS(=O)(=O)c2ccccc2)c2ccccc2)cc1 | -53%
COc1cc(CN2CCC(n3nccc3NC(=O)c3ccccc3OC)CC2)ccc1F | -76.7%
Cc1nc2ccc([N+](=O)[O-])cc2c(=O)n1Cc1ccc(Cl)cc1 | -4.6%
Cc1ccc(-c2c[n+](Cc3cccc(Cl)c3)c3n2CCC3)cc1.[Br-] | -57.7%
CC1CCCN(CC(O)COc2ccc3c(c2)OCO3)C1.Cl (stereo not shown) | -15.1%
Cc1ccc(S(=O)(=O)NC2=NCN(CCN3CCOCC3)CN2)cc1 | 8.55%
CCCN1C2CCCC1CC(NC(=O)c1cccc([N+](=O)[O-])c1)C2 (stereo not shown) | -36.8%
COc1ccc(CN2CCN(C(=O)c3cccs3)CC2)cc1Br | -24.4%
CN(C)CCNc1nc2c(c(=O)[nH]c(=O)n2C)n1CCOc1ccccc1 | -5.88%
COc1ccc(C(CNC(=O)c2cccc(NS(=O)(=O)c3ccc(C)c(F)c3)c2)N2CCCC2)cc1 (stereo not shown) | -64%
CCN(CC)CCN1C(=O)c2ccccc2NC1c1cccc(F)c1 (stereo not shown) | -68.2%
Cn1cc(Cl)c(-c2nc3ccccc3[nH]2)n1 | -1.45%

Compound | hERG current change (%, negative = inhibition) at 10uM
COc1ccc2cc(C(c3nnnn3C3CCCC3)N3CCCCCC3)c3nnnn3c2c1 (stereo not shown) | 15.9%
Cc1ccc(C(C)C)c(OCc2nn(CC(=O)c3ccc(Cl)cc3)c3[n+]2CCCCC3)c1.[Br-] | -73.3%
C/C(=N\OC(=O)c1c(-c2ccccc2Cl)noc1C)c1ccncc1 | -58.6%
CC(=O)Nc1ccc(NC(=O)c2sc(-c3ccccc3)nc2C)cc1 | 10.6%
Cc1noc(C)c1S(=O)(=O)N1CCC(C(=O)O)CC1 | -3.88%
COc1ccc(NC(=S)N(CCN(C)C)C(C)c2ccco2)cc1Cl (stereo not shown) | -36.3%
O=C(N/N=C/c1cccc(F)c1)c1csc2c1CCCC2 | -30%
CCOC(=O)c1[nH]c(C)c(C(=O)N2CCN(c3ccccc3)CC2)c1C | -13.2%
CCOc1ccc(NC(=O)[C@@H](NC(=O)c2ccccc2)[C@@H](C)CC)cc1 | 2.26%
CCOC(=O)C1(Cc2cccc(OC)c2)CCCN(C(=O)c2cc(C)oc2C)C1 (stereo not shown) | -6.37%
Cc1cccc(-n2c(SCC(=O)O)nc3sc4c(c3c2=O)CCCC4)c1 | 16.6%
FC(F)(F)c1nc(SCc2ccc(Cl)cc2Cl)n[nH]1 | -0.342%
c1ccc(C2c3[nH]c4ccccc4c3CCN2Cc2cccn2-c2ccccn2)nc1 (stereo not shown) | -70.5%
Cc1nc(N2CCN(c3ccccn3)CC2)c2c(C)c(C(=O)Nc3ccc(Br)cc3C)sc2n1 | 11.6%
CCc1cccc(OCCCn2ccnc2)c1.O=C(O)C(=O)O | -25.7%
O=C(N/N=C/c1ccco1)c1ccccc1OCc1ccccc1Cl | -82.8%
COc1ccc(NC(=S)N/C(=N/S(=O)(=O)c2ccc(C)cc2)c2ccccc2)cc1 | 21.2%
Cc1ccc(NC(=O)CCC(=O)N/N=C/c2coc3ccccc3c2=O)cc1 | 0.733%
COc1ccc(-c2cc3ccccc3n2CC(O)CN2CCN(CCO)CC2)cc1 (stereo not shown) | -29.9%
Cc1cc(C(=O)C(=O)O)c(C)n1-c1ccc(Cl)cc1 | -43.4%
O=C(CCS(=O)(=O)c1ccccc1)Nc1ccc(Cl)cn1 | -3.42%
O=C(NCCCn1ccnc1)/C(=C\c1cccnc1)NC(=O)c1ccccc1Br | 5.24%

Compound | hERG current change (%, negative = inhibition) at 10uM
O=C(CSc1ccc(-c2ccc(Br)cc2)nn1)N1CCOCC1 | -18.7%
Cc1cc(F)ccc1S(=O)(=O)N1CCCOC1CNC(=O)C(=O)NCc1cccnc1 (stereo not shown) | 7.92%
CCOC(=O)C1(Cc2cccc(OC)c2)CCN(Cc2cnc(C)s2)CC1 | -12.2%
COc1cc(/C=N/NC(=O)c2cccc(NC(=O)c3ccccc3C)c2)ccc1O | -48.4%
COc1ccccc1OCCCCN1CCC(C)CC1 | -16%
COc1cccc(OC)c1CN1CCCC(C(=O)c2cccc(Cl)c2)C1 (stereo not shown) | -69%
CCOc1ccccc1NC(=O)CSc1nnc(-c2ccco2)n1Cc1ccco1 | -63.4%
COc1ccccc1C(=O)CC(=O)C(=O)Nc1cccc([N+](=O)[O-])c1C | 8.79%
Cc1cccc(NC(=S)NCCc2c[nH]c3ccccc23)c1 | -4.25%
Cc1cccc(C)c1NC(=O)CSc1nnc(-c2ccoc2C)n1CCc1ccccc1 | -46.3%
N#CCCn1c(=S)[nH]c2ccccc21 | 12.9%
CN(C(=O)CC1C(=O)NCCN1Cc1ccc(F)cc1Cl)C1CCCCC1 (stereo not shown) | -2.68%
CN(C)S(=O)(=O)n1cc(/C=C(\NC(=O)c2ccccc2Cl)C(=O)N2CCOCC2)c2ccccc21 | -7.07%
NC(=O)CSc1nnc(-c2ccccn2)n1Cc1ccco1 | 4.36%
Cc1cc(C(=O)COC(=O)C(C)NC(N)=O)c(C)n1Cc1ccco1 (stereo not shown) | 10.5%
CCS(=O)(=O)NCc1nnc2n1-c1ccc(Br)cc1C(c1ccccc1Cl)=NC2 | -49%
Cc1ccc(/C=C2/C(=O)NC(=O)N(Cc3ccc(F)cc3)C2=O)o1 | 19.6%
O=C(O)c1cccc(NC(=O)C23CC4CC(C2)CC(n2cnc(Cl)n2)(C4)C3)c1 | 6.02%
Cc1cccc(C)c1NC(=O)N1C2CCC1CC(O)(c1cccnc1)C2 (stereo not shown) | 20.2%
Cc1nn(C)cc1CNC(=O)C1C2CCC(O2)C1C(=O)O (stereo not shown) | 23.7%
